Reference: PubChem BioAssay AID2129 (The Scripps Research Institute Molecular Screening Center, 2009)
In all, about 320,000 compounds went through this assay and about 2,200 (0.69%) were called active. The entries come from a sample that favours actives as a whole. Values without a mark were called inactive.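 The calls were made as follows: active = inhibition above the mean of all tested compounds plus 3 SD, cutoff set per campaign (cut at about 30% in these data); inactive = the rest.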

These molecules were tested against Bcl-2-like protein 1 (Homo sapiens) (UniProt Q07817) (assay: inhibitors of human Bcl-xL, primary screen, biochemical, fluorescence polarization, HTS (AID 2129;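 also: 0% = DMSO wells and 100% = unlabeled Bim-BH3 peptide competitor; inhibitors lower millipolarization by displacing the labeled peptide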)). Conditions: GST-Bcl-xL / FITC-Bim BH3 peptide fluorescence polarization; at 10.9 µM; hits give high values.
Sequence of Bcl-2-like protein 1 (Homo sapiens) (Q07817 whole entry, looked up): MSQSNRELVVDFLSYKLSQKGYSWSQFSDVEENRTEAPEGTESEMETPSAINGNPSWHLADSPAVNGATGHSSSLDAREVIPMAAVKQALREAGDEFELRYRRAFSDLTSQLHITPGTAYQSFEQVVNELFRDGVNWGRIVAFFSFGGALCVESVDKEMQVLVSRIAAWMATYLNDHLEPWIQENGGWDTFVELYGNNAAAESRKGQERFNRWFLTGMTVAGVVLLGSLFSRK

| SMILES | inhibition |
| --- | --- |
| CN(C(=O)COC(=O)c1cc(-c2ccco2)nc2ccccc12)C1CCS(=O)(=O)C1 (configuration not stated) | 38.9% (active) |
| CC(C)CN(C(=O)CSc1ncnc2sccc12)C1CCS(=O)(=O)C1 (configuration not stated) | 0.66% |
| O=C(CNC(=O)Cc1ccccc1)N=Nc1c(O)[nH]c2ccc(Br)cc12 | 10.3% |
| CCOc1ccc(-n2c(SCC(=O)NC3CCS(=O)(=O)C3)nnc2-c2cccnc2)cc1 (configuration not stated) | -6.49% |
| CCc1c(-c2ccccc2)nc(N)c(C#N)c1-c1cccs1 | 6.16% |
| O=C(c1ccc(F)c(S(=O)(=O)N2CCOCC2)c1)N(CCc1ccccc1)Cc1ccccc1 | 31.7% (active) |
| Cc1coc(C)c1C(=O)CC1(O)C(=O)N(C)c2ccc(Cl)cc21 (configuration not stated) | 3.68% |
| O=C(CSc1ncccn1)N1CCCC1 | 1.98% |
| Cc1cccn2c(=O)c3cc(C#N)c(=NC(=O)c4cccnc4)n(CC4CCCO4)c3nc12 (configuration not stated) | 47.4% (active) |
| CC(C)(C)n1ncc2c(=O)n(Cc3ccc(Cl)cc3)cnc21 | 4.43% |
| COc1ccc(C2C3=C(CCCC3=O)N(CC(=O)O)C3=C2C(=O)CCC3)cc1 | 7.5% |
| CCCCCCn1c(CN2CCCC(C)C2)nc2c1c(=O)n(C)c(=O)n2C (configuration not stated) | -0.05% |
| O=C(Cn1nc([N+](=O)[O-])nc1Br)NC1CCCCC1 | 0.58% |
| COc1ccc(NC(=S)N2N=CCC2c2ccccc2)cc1 (configuration not stated) | 1.8% |
| COc1ccc(CNC(=O)c2cc3c(=O)n4ccccc4nc3n(CC3CCCO3)c2=N)cc1 (configuration not stated) | 8.61% |
| O=C(NC(=S)Nc1ccc(Cl)c(C(=O)O)c1)c1cncc(Br)c1 | -0.3% |
| O=C(NCCc1ccccn1)c1cc(-c2ccc(Cl)cc2)nc2ccccc12 | -6.46% |
| Cc1ccc(S(=O)(=O)N(Cc2ccc(Cl)cc2)c2ccccc2C(=O)NCc2cccnc2)cc1 | 0.59% |
| Cn1c2c(c(=O)n(C)c1=O)C1c3ccccc3OCC1C(C)(C)O2 (configuration not stated) | 3.9% |
| Cc1ccc(C)c(N2CCN(C(=O)CCCn3c(=O)c4cccn4c4cccnc43)CC2)c1 | 1.63% |
| C[n+]1ccc(C(=O)NCc2ccccc2)cc1 | -12.9% |
| CC1CCN(C(=O)COC(=O)c2cc(S(=O)(=O)N3CCOCC3)ccc2Cl)CC1 | -2.49% |
| COC(=O)C1=C(O)/C(=C/c2ccc(OCC(=O)Nc3ccccc3)cc2)N=C1C | 0.76% |
| Cc1cc2oc3ccc(NCCC4CCCN4C)cc3c(=O)c2cc1C (configuration not stated) | 40.9% (active) |

| SMILES | inhibition |
| --- | --- |
| Cc1ccc(OCCCC(=O)Nc2ccc3c(c2)OCCO3)cc1 | -5.28% |
| CCOC(=O)C1=C(O)/C(=C/c2cc(C)n(-c3ccccc3)c2C)N=C1C | 35.6% (active) |
| CC(C)[C@@H](NC(=O)OC(C)(C)C)C(=O)NCC1CCC(C(=O)N[C@@H](Cc2ccccc2)C(=O)O)CC1 (some centres not stated) | 7.31% |
| CCOC(=O)c1cc2c(=O)n3ccccc3nc2n(CC(C)C)c1=NC(=O)c1c(-c2c(F)cccc2Cl)noc1C | 3.3% |
| COc1ccccc1NC(=O)C[n+]1ccccc1 | -1.13% |
| Cc1nn(C(=O)c2ccoc2C)c(N)c1-c1ccccc1 | 173% (active) |
| C1=C(N2CCOCC2)/C(=C/c2nc3ccccc3[nH]2)CC1 | 88.2% (active) |
| COCCN1C=C2C(=O)C(C)(OC(=O)C3CCCC3)C(=O)C=C2C=C1c1ccsc1 (configuration not stated) | 34.2% (active) |
| CCOC(=O)c1c(N)sc(C(C)=O)c1C | 4.34% |
| CCN(CC)c1ccc(C(=O)Nn2c(C)nc3ccccc3c2=O)cc1 | 5.43% |
| CCOC(=O)[C@@H]1[C@H]2COc3cc(OC)ccc3[C@@H]2N2C(=O)N(c3cccc(C)c3)C(=O)[C@@]12C | 3.42% |
| Nc1nc(NCC(=O)O)nc(N2CCCCCC2)c1[N+](=O)[O-] | -0.96% |
| COc1cc(OC)cc(-c2c(-c3cccs3)c3cc(-c4ccc(OC)cc4F)ccc3n2C)c1 | -0.84% |
| O=C(NC1CC2CCCC(C1)N2C(=O)N1CCCCC1)C1CCCCC1 (configuration not stated) | 0.87% |
| Cc1cccc(C)c1N1C(=O)CN(Cc2ccccc2)C1=S | 5.52% |
| Cc1ccnc(NC(=O)C2CCN(S(=O)(=O)c3c(C)c(C)cc(C)c3C)CC2)c1 | -0.18% |
| CCN(CC(=O)Nc1cccc(S(=O)(=O)N2CCCCC2)c1)Cc1ccccc1 | 1.24% |
| COc1cccc2cc(S(=O)(=O)c3ccc(C)cc3)/c(=N/NS(=O)(=O)c3ccc(C)cc3)oc12 | 5.22% |
| CCN(CC)CCNC(=O)c1ccc(NC(=O)c2c(F)cccc2Cl)cc1 | -0.4% |
| CCN(CC)c1ccc2oc(=O)c(C)nc2c1 | 31.2% (active) |
| COC/C=C/C1=CC2=CC(=O)C(C)(OC(=O)CCC(=O)OC)C(=O)C2=CO1 (configuration not stated) | 46.1% (active) |
| COc1ccc(NC(=O)CN(C)C(=O)c2cc(-c3ccc(C)o3)nc3ccccc23)cc1 | 1.46% |
| CCOc1ccc(N2CC(C(=O)NCCN3C(=O)S/C(=C\c4cccnc4)C3=O)CC2=O)cc1 (configuration not stated) | -5.5% |
